# PubChem BioAssay (EPA / NIEHS)
# “And” between values parts separate entries of the source, which are not always exact repeats. Equal entries are not always repeated. A structure can be active in one record and inactive in another. The source made the active and inactive calls. How the source made its calls: active means hit-call score of the fitted dose curve at least 0.9, where 1 is the maximum; inactive means score below 0.9.
# Key:
# [1] = read-out: Tissue plasminogen activator (tPA), PLAT (gene 5327); test: BSK_BF4T_tPA: BioMAP Diversity Plus: BF4T Assay for Tissue plasminogen activator (tPA) Biomarker Activity (AID 2284272); conditions: primary human bronchial epithelial cells with fibroblasts
# Summary of the method: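 tPA level quantified by ELISA at 24 h post-treatment in bronchial epithelial/dermal fibroblast co-cultures, gain of signal scored against DMSO baseline. Parallel cultures stained with 0.1% SRB (560 nm) to flag overt cytotoxicity.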
# [2] = read-out: Plasminogen Activator Inhibitor-1 (PAI1), SERPINE1 (gene 5054); test: BSK_BF4T_PAI1: BioMAP Diversity Plus: BF4T Assay for Plasminogen Activator Inhibitor-1 (PAI1) Biomarker Activity (AID 2284273); conditions: primary human bronchial epithelial cells with fibroblasts
# Summary of the method: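 Co-culture of human bronchial epithelial cells and dermal fibroblasts exposed to compound for 24 h. PAI-1 measured by ELISA; activity fitted in positive direction versus DMSO. Parallel SRB staining assessed overt cytotoxicity.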
# [3] = BSK_BF4T_SRB: Viability Assessment in the BioMAP Diversity Plus: BF4T Assay (AID 2284274); conditions: primary human bronchial epithelial cells with fibroblasts;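 on AC50: total cell protein by sulforhodamine B staining as a cytotoxicity measure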
# Summary of the method: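 Co-culture of human bronchial epithelial cells and dermal fibroblasts (BioMAP BF4T) exposed 24 h. Total protein by sulforhodamine B staining (0.1% SRB after 10% TCA fixation, 560 nm) in parallel cultures; fitted vs DMSO.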
# [4] = read-out: urokinase Plasminogen Activator (uPA), PLAU (gene 5328); test: BSK_BF4T_uPA: BioMAP Diversity Plus: BF4T Assay for urokinase Plasminogen Activator (uPA) Biomarker Activity (AID 2284275); conditions: primary human bronchial epithelial cells with fibroblasts
# Summary of the method: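 Co-culture of human bronchial epithelial cells and dermal fibroblasts; uPA quantified by ELISA 24 hours after dosing, fitted relative to DMSO. Parallel SRB total-protein staining assessed overt cytotoxicity.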
# [5] = read-out: Matrix Metallopeptidase 9 (MMP9), MMP9 (gene 4318); test: BSK_BF4T_MMP9: BioMAP Diversity Plus: BF4T Assay for Matrix Metallopeptidase 9 (MMP9) Biomarker Activity (AID 2284276); conditions: primary human bronchial epithelial cells with fibroblasts
# Summary of the method: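 Co-culture of human bronchial epithelial cells and dermal fibroblasts dosed for 24 h; MMP-9 quantified by ELISA and fitted upward versus DMSO. Cytotoxicity monitored in parallel cultures by SRB total-protein staining at the biomarker time point.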
# [6] = read-out: Interleukin-8 (IL8), CXCL8 (gene 3576); test: BSK_IMphg_IL8: BioMAP Diversity Plus: IMphg Assay for Interleukin-8 (IL8) Biomarker Activity (AID 2284277); conditions: primary human endothelial cells with macrophages
# Summary of the method: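 Co-culture of human venular endothelial cells and macrophages exposed to chemicals for 24 h; IL-8 quantified by ELISA and compared against the DMSO baseline, with SRB total-protein staining in parallel cultures for cytotoxicity.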
# [7] = read-out: Intercellular Adhesion Molecule 1 (ICAM1), ICAM1 (gene 3383); test: BSK_BE3C_ICAM1: BioMAP Diversity Plus: BE3C Assay for Intercellular Adhesion Molecule 1 (ICAM1) Biomarker Activity (AID 2284278); conditions: primary human bronchial epithelial cells;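 on outcome: cell-surface ICAM-1 protein level quantified by ELISA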
# Summary of the method: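 Primary human bronchial epithelial cells were exposed to compound for 24 h, after which cell-surface ICAM-1 was quantified by ELISA. Activity was fitted in the gain-of-signal direction against DMSO as negative control and baseline.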
# [8] = read-out: Interferon-inducible T-cell alpha chemoattractant (ITAC), CXCL11 (gene 6373); test: BSK_BE3C_ITAC: BioMAP Diversity Plus: BE3C Assay for Interferon-inducible T-cell alpha chemoattractant (ITAC) Biomarker Activity (AID 2284279); conditions: primary human bronchial epithelial cells
# Summary of the method: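 ELISA for I-TAC in primary human bronchial epithelial cultures 24 h post-treatment, fitted relative to DMSO baseline in positive direction. Cytotoxicity checked in parallel cultures by sulforhodamine B protein staining.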
# [9] = read-out: Interleukin-8 (IL8), CXCL8 (gene 3576); test: BSK_BE3C_IL8: BioMAP Diversity Plus: BE3C Assay for Interleukin-8 (IL8) Biomarker Activity (AID 2284280); conditions: primary human bronchial epithelial cells
# Summary of the method: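 IL-8 signal gain, normalised to DMSO vehicle, was scored after a 24 h chemical exposure of primary human bronchial epithelial cells, with detection by ELISA.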
# [10] = read-out: Epidermal growth factor receptor (EGFR), EGFR (gene 1956); test: BSK_BE3C_EGFR: BioMAP Diversity Plus: BE3C Assay for Epidermal growth factor receptor (EGFR) Biomarker Activity (AID 2284281); conditions: primary human bronchial epithelial cells
# Summary of the method: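 Compound is added to human bronchial epithelial cells, cells incubate 24 h, then EGFR is detected by ELISA. Values reflect positive-direction fitting relative to DMSO.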
# KRT18 (gene 3875) = test: BSK_BE3C_Keratin818: BioMAP Diversity Plus: BE3C Assay for Keratin 818 Biomarker Activity (AID 2284282); conditions: primary human bronchial epithelial cells
# Summary of the method: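 Human primary bronchial epithelial cells in the BE3C system were exposed to test chemical for 24 h, then Keratin 8/18 was quantified by ELISA. Activity was fitted in the positive direction against DMSO as negative control and baseline.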
# [11] = read-out: Matrix Metallopeptidase 9 (MMP9), MMP9 (gene 4318); test: BSK_BE3C_MMP9: BioMAP Diversity Plus: BE3C Assay for Matrix Metallopeptidase 9 (MMP9) Biomarker Activity (AID 2284283); conditions: primary human bronchial epithelial cells
# Summary of the method: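 Cells were dosed, incubated 24 h, then assayed for MMP-9 by ELISA; activity was fitted upward against DMSO. The system used human lung primary bronchial epithelial cells, with SRB total-protein staining run alongside for cytotoxicity.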
# [12] = read-out: Plasminogen activator inhibitor-1 (PAI1), SERPINE1 (gene 5054); test: BSK_CASM3C_PAI1: BioMAP Diversity Plus: CASM3C Assay for Plasminogen activator inhibitor-1 (PAI1) Biomarker Activity (AID 2284284); conditions: primary human coronary artery smooth muscle cells;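 further: PAI-1 protein level measured by ELISA 24 h after dosing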
# [13] = read-out: Monocyte Chemoattractant Protein-1 (MCP1), CCL2 (gene 6347); test: BSK_hDFCGF_MCP1: BioMAP Diversity Plus: hDFCGF Assay for Monocyte Chemoattractant Protein-1 (MCP1) Biomarker Activity (AID 2284285); conditions: primary human foreskin fibroblasts
# Summary of the method: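 Human foreskin fibroblasts (hDFCGF system) were exposed to compound and secreted MCP-1 was measured by ELISA after 24 hours. Activity was fitted relative to DMSO. Cytotoxicity was checked by SRB total-protein staining in parallel cultures.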
# [14] = read-out: Vascular cell adhesion molecule 1 (VCAM1), VCAM1 (gene 7412); test: BSK_IMphg_VCAM1: BioMAP Diversity Plus: IMphg Assay for Vascular cell adhesion molecule 1 (VCAM1) Biomarker Activity (AID 2284286); conditions: primary human endothelial cells with macrophages
# Summary of the method: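 Human venular endothelial cells co-cultured with macrophages; VCAM-1 quantified by ELISA 24 h after dosing, fitted in the positive direction against DMSO. Cytotoxicity was checked in parallel cultures by SRB total-protein staining (0.1% SRB after 10% TCA fixation, 560 nm).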
# [15] = read-out: Intercellular Adhesion Molecule 1 (ICAM1), ICAM1 (gene 3383); test: BSK_hDFCGF_ICAM1: BioMAP Diversity Plus: hDFCGF Assay for Intercellular Adhesion Molecule 1 (ICAM1) Biomarker Activity (AID 2284287); conditions: primary human foreskin fibroblasts
# Summary of the method: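 Primary human foreskin fibroblasts (hDFCGF system) dosed with chemical; ICAM-1 quantified by ELISA at 24 h relative to DMSO. Parallel SRB total-protein staining to assess overt cytotoxicity.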
# CD40, CD40 (gene 958) = test: BSK_IMphg_CD40: BioMAP Diversity Plus: IMphg Assay for CD40 Biomarker Activity (AID 2284288); conditions: primary human endothelial cells with macrophages
# Summary of the method: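 Venular endothelial cells co-cultured with macrophages (human primary), CD40 measured by ELISA 24 h after dosing. Positive-direction fit vs DMSO baseline; cytotoxicity tracked by SRB total-protein staining in parallel cultures.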
# [16] = read-out: TIMP metallopeptidase inhibitor 2 (TIMP2), TIMP2 (gene 7077); test: BSK_hDFCGF_TIMP2: BioMAP Diversity Plus: hDFCGF Assay for TIMP metallopeptidase inhibitor 2 (TIMP2) Biomarker Activity (AID 2284289); conditions: primary human foreskin fibroblasts
# Summary of the method: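 Primary human foreskin fibroblasts in the hDFCGF system, dosed for 24 h; TIMP-2 level measured by ELISA, fitted in the positive direction against DMSO; cytotoxicity checked in parallel by sulforhodamine B total protein staining.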
# [17] = read-out: Interleukin-1 alpha (IL1a), IL1A (gene 3552); test: BSK_IMphg_IL1a: BioMAP Diversity Plus: IMphg Assay for Interleukin-1 alpha (IL1a) Biomarker Activity (AID 2284290); conditions: primary human endothelial cells with macrophages
# Summary of the method: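 Human venular endothelial cells co-cultured with macrophages, IMphg system. IL-1α is measured by ELISA 24 h after dosing and fitted in the positive direction against DMSO. Cytotoxicity is assessed by SRB staining of parallel cultures.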
# [18] = read-out: E-selectin (Homo sapiens) (UniProt P16581); test: BSK_IMphg_ESelectin: BioMAP Diversity Plus: IMphg Assay for Eselectin Biomarker Activity (AID 2284291); conditions: primary human endothelial cells with macrophages
# Summary of the method: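 Human venular endothelial cell–macrophage co-culture, E-selectin measured by ELISA 24 h after chemical dosing. Signal fitted in the positive direction against DMSO as negative control and baseline.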
# Sequence of E-selectin (Homo sapiens) (P16581 whole entry, looked up): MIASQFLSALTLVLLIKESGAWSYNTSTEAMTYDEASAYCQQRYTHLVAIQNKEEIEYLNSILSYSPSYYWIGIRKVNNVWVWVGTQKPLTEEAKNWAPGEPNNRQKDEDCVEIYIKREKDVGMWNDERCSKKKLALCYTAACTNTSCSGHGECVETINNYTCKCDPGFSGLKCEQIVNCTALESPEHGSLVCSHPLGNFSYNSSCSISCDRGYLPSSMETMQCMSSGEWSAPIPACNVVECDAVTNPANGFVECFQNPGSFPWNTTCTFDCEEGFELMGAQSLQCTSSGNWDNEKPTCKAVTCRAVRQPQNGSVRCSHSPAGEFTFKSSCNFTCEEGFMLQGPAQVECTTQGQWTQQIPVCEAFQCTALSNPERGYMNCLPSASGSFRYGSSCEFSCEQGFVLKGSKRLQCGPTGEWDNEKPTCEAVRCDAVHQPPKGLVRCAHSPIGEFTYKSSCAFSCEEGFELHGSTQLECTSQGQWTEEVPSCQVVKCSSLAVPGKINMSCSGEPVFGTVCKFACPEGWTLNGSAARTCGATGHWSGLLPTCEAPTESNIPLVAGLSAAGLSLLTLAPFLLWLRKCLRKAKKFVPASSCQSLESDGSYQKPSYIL
compound,measurement,setting,value
O=C(O)C(F)(F)C(F)(F)C(F)(F)C(F)(F)C(F)(F)C(F)(F)C(F)(F)C(F)(F)C(F)(F)C(F)(F)F,AC50,[1],4.42 µM (active) and 5.58 µM (active)
same,AC50,[2],5.2 µM (active) and 6.13 µM (active)
same,AC50,[3],5.49 µM (active) and 5.63 µM (active)
same,AC50,[4],6.49 µM (active) and 6.17 µM (active)
same,AC50,[5],4.36 µM (active) and 5.37 µM (active)
same,outcome,[6],inactive
same,AC50,[7],5.73 µM (active) and 6.33 µM (active)
same,AC50,[8],2.65 µM (active) and 2.84 µM (active)
same,AC50,[9],4.19 µM (active) and 3.81 µM (active)
same,AC50,[10],4.31 µM (active) and 2.34 µM (active)
same,AC50,KRT18 (gene 3875),4.21 µM (active) and 5.29 µM (active)
same,AC50,[11],3.77 µM (active) and 3.33 µM (active)
same,outcome,[12],inactive
same,AC50,[13],5.24 µM (active) and 5.63 µM (active)
same,outcome,[14],inactive
same,AC50,[15],5.12 µM (active) and 5.47 µM (active)
same,outcome,"CD40, CD40 (gene 958)",inactive
same,AC50,[16],6.09 µM (active) and 5.21 µM (active)
same,outcome,[17],inactive
same,outcome,[18],inactive
O=C(O)CCC(F)(C(F)(F)F)C(F)(F)F,outcome,[1],inactive
same,outcome,[2],inactive
same,outcome,[3],inactive
same,outcome,[4],inactive
same,outcome,[5],inactive
same,outcome,[6],inactive
same,outcome,[7],inactive
same,outcome,[8],inactive
same,outcome,[9],inactive
same,outcome,[10],inactive
same,outcome,KRT18 (gene 3875),inactive
same,outcome,[11],inactive
same,outcome,[12],inactive
same,outcome,[13],inactive
same,outcome,[14],inactive
same,outcome,[15],inactive
same,outcome,"CD40, CD40 (gene 958)",inactive
same,outcome,[16],inactive
same,outcome,[17],inactive
same,outcome,[18],inactive
CC(=O)OC(c1ccccc1)C(Cl)(Cl)Cl (stereo not drawn),outcome,[7],inactive
same,outcome,[8],inactive
same,outcome,[9],inactive
same,outcome,[10],inactive
same,outcome,KRT18 (gene 3875),inactive
same,outcome,[11],inactive
same,outcome,[12],inactive
same,outcome,[13],inactive
same,outcome,[15],inactive
same,outcome,[16],inactive
O=C(O)C(F)(F)C(F)(F)C(F)(F)C(F)(F)C(F)(F)C(F)(F)F,outcome,[1],inactive
same,outcome,[2],inactive
same,outcome,[3],inactive
same,outcome,[4],inactive
same,AC50,[5],24.6 µM (active)
same,outcome,[5],inactive
same,AC50,[6],40.5 µM (active)
same,outcome,[6],inactive
same,outcome,[7],inactive
same,outcome,[8],inactive
same,outcome,[9],inactive
same,outcome,[10],inactive
same,outcome,KRT18 (gene 3875),inactive
same,AC50,[11],30 µM (active)
same,outcome,[11],inactive
same,outcome,[12],inactive
same,outcome,[13],inactive
same,outcome,[14],inactive
same,outcome,[15],inactive
same,outcome,"CD40, CD40 (gene 958)",inactive
same,outcome,[16],inactive
same,outcome,[17],inactive
same,outcome,[18],inactive
COC(=O)Cc1ccccc1,outcome,[7],inactive
same,outcome,[8],inactive
same,outcome,[9],inactive
same,outcome,[10],inactive
same,outcome,KRT18 (gene 3875),inactive
same,outcome,[11],inactive
same,outcome,[12],inactive
same,outcome,[13],inactive
same,outcome,[15],inactive
same,outcome,[16],inactive
